# The panel holds about 79,000 compounds, 15% with a hit somewhere; the sample as a whole holds those more often. A number with no mark means an inactive call. Active and inactive are the calls of the source. No stated cut-off is given here; in the data, active means growth inhibition above about 70%; inactive means the rest.
# Columns and labels:
# [1] = NCI Yeast Anticancer Drug Screen. Data for the wt1 strain (AID 149);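 further: 0% = growth of vehicle-treated wt1 cultures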; details: S. cerevisiae wt1 strain (SPY 50644) growth inhibition, stronger effect = higher value
# In short: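 Each compound is tested on wt1 yeast and the loss of growth versus vehicle gives the inhibition value.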
# [2] = NCI Yeast Anticancer Drug Screen. Data for the rad50EPP+ strain (AID 151);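 further: 0% = growth of vehicle-treated control cultures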; details: S. cerevisiae rad50 mutant strain, stronger effect = higher value
# In short: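 Strain rad50EPP+; compound exposure; % growth inhibition vs vehicle.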
# [3] = NCI Yeast Anticancer Drug Screen. Data for the mgt1 strain (AID 153); details: S. cerevisiae mgt1 mutant growth inhibition, stronger effect = higher value
# In short: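 Read-out: yeast growth inhibition vs vehicle control. Strain mgt1, drawn from a panel altered in DNA damage repair or cell cycle control.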
# [4] = NCI Yeast Anticancer Drug Screen. Data for the rad50 strain (AID 155);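 further: 0% = growth of vehicle-only cultures of the same strain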; details: S. cerevisiae rad50 strain growth inhibition, stronger effect = higher value
# In short: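 Vehicle-treated cultures provide the reference for the growth inhibition reported for compound-exposed, repair-deficient yeast.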
# [5] = NCI Yeast Anticancer Drug Screen. Data for the mec2-1 strain (AID 157); details: S. cerevisiae mec2-1 strain, stronger effect = higher value
# In short: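 Cells of the genetically defined mec2-1 yeast strain are incubated with test compound. Inhibition of growth is calculated against vehicle-treated controls.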
# [6] = NCI Yeast Anticancer Drug Screen. Data for the rad14 strain (AID 159);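 further: 0% = growth of vehicle-treated control cultures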; details: S. cerevisiae rad14 strain growth inhibition, stronger effect = higher value
# In short: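 Inhibition of growth is reported for a repair-deficient yeast mutant following compound treatment, calculated relative to cultures that received vehicle.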
# [7] = NCI Yeast Anticancer Drug Screen. Data for the sgs1 mgt1 strain (AID 161);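 further: 0% = growth of cultures given vehicle only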; details: S. cerevisiae sgs1 mgt1 strain, stronger effect = higher value
# In short: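 Inhibition of yeast growth, normalised to vehicle-treated controls, is reported for a strain bearing genetic alterations in DNA damage repair.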
# [8] = NCI Yeast Anticancer Drug Screen. Data for the CLN2oe strain (AID 163);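 further: 0% = growth of vehicle-only control cultures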; details: S. cerevisiae CLN2oe strain, stronger effect = higher value
# In short: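 Strain altered in cell-cycle control, incubated with compound; growth compared to solvent-treated controls.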
# [9] = NCI Yeast Anticancer Drug Screen. Data for the cln2 rad14 strain (AID 165);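 further: 0% = growth equal to vehicle treated cultures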; details: S. cerevisiae cln2 rad14 strain, stronger effect = higher value
# In short: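 The screen exposed genetically defined yeast (cln2 rad14) to test compounds and scored growth inhibition relative to vehicle-treated controls.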
# [10] = NCI Yeast Anticancer Drug Screen. Data for the bub3 strain (AID 167); details: S. cerevisiae bub3 mutant strain, stronger effect = higher value
# In short: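 Mutant yeast screening strain plus compound; vehicle-treated cultures serve as the 0% inhibition reference.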
# [11] = NCI Yeast Anticancer Drug Screen. Data for the wt2 strain (AID 169); details: S. cerevisiae wt2 strain growth inhibition, stronger effect = higher value
# In short: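 Steps: yeast strain treated with compound; growth recorded; inhibition calculated relative to cultures given vehicle alone.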
# [12] = NCI Yeast Anticancer Drug Screen. Data for the mlh1 strain (AID 171);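 further: 0% = growth of vehicle-treated control cultures of the same strain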; details: S. cerevisiae mlh1 strain growth inhibition, stronger effect = higher value
# In short: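 Yeast screen: mutant strain plus compound, growth scored against vehicle control wells.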
# [13] = NCI Yeast Anticancer Drug Screen. Data for the sgs1 strain (AID 173);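 further: 0% = growth of vehicle-only control cultures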; details: S. cerevisiae sgs1 mutant, stronger effect = higher value
# In short: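 Inhibition of yeast growth served as the measure. The mutant strain was treated with each compound, and growth was normalised to cultures receiving vehicle alone.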
# [14] = NCI Yeast Anticancer Drug Screen. Data for the mlh1 rad18 strain (AID 175); details: S. cerevisiae mlh1 rad18 strain growth inhibition, stronger effect = higher value
# In short: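 Compound-treated yeast growth, normalised to vehicle controls. Strain bears defined DNA repair mutations.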
# [15] = NCI Yeast Anticancer Drug Screen. Data for the rad18 strain (AID 177); details: S. cerevisiae rad18 mutant growth inhibition, stronger effect = higher value
# In short: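 Inhibition values reflect reduced yeast growth compared with vehicle-treated controls, using a strain engineered with a DNA damage repair defect.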
# [16] = at 5.0 µM (retest, dose inferred, filed as 0.5)
# [17] = at 50.0 µM (retest, dose inferred, filed as 5.0)
compound,measurement,setting,value
Cc1c2ccncc2c(C)c2c1oc1ccccc12,growth inhibition,[1]; at 1.2 µM,1%
same,growth inhibition,[1]; at 3.7 µM,2%
same,growth inhibition,[1]; at 11.0 µM,10%
same,growth inhibition,[1]; at 33.0 µM,89% (active)
same,growth inhibition,[1]; at 100.0 µM,97% (active)
same,growth inhibition,[2]; at 1.2 µM,52%
same,growth inhibition,[2]; at 3.7 µM,82% (active)
same,growth inhibition,[2]; at 11.0 µM,84% (active)
same,growth inhibition,[2]; at 33.0 µM,98% (active)
same,growth inhibition,[2]; at 100.0 µM,97% (active)
same,growth inhibition,[3]; at 1.2 µM,-1%
same,growth inhibition,[3]; at 3.7 µM,6%
same,growth inhibition,[3]; at 11.0 µM,10%
same,growth inhibition,[3]; at 33.0 µM,61%
same,growth inhibition,[3]; at 100.0 µM,98% (active)
same,growth inhibition,[4]; at 1.2 µM,53%
same,growth inhibition,[4]; at 3.7 µM,87% (active)
same,growth inhibition,[4]; [16],92% (active)
same,growth inhibition,[4]; at 11.0 µM,94% (active)
same,growth inhibition,[4]; at 33.0 µM,97% (active)
same,growth inhibition,[4]; [17],88% (active)
same,growth inhibition,[4]; at 50.0 µM,39.2%
same,growth inhibition,[4]; at 100.0 µM,95% (active)
same,growth inhibition,[5]; at 1.2 µM,5%
same,growth inhibition,[5]; at 3.7 µM,13%
same,growth inhibition,[5]; [16],29%
same,growth inhibition,[5]; at 11.0 µM,17%
same,growth inhibition,[5]; at 33.0 µM,80% (active)
same,growth inhibition,[5]; [17],93% (active)
same,growth inhibition,[5]; at 50.0 µM,51%
same,growth inhibition,[5]; at 100.0 µM,98% (active)
same,growth inhibition,[6]; at 1.2 µM,5%
same,growth inhibition,[6]; at 3.7 µM,29%
same,growth inhibition,[6]; at 11.0 µM,48%
same,growth inhibition,[6]; at 33.0 µM,93% (active)
same,growth inhibition,[6]; at 100.0 µM,98% (active)
same,growth inhibition,[7]; [16],4%
same,growth inhibition,[7]; [17],93% (active)
same,growth inhibition,[7]; at 50.0 µM,44.8%
same,growth inhibition,[8]; at 1.2 µM,12%
same,growth inhibition,[8]; at 3.7 µM,30%
same,growth inhibition,[8]; at 11.0 µM,53%
same,growth inhibition,[8]; at 33.0 µM,89% (active)
same,growth inhibition,[8]; at 100.0 µM,97% (active)
same,growth inhibition,[9]; [16],31%
same,growth inhibition,[9]; [17],93% (active)
same,growth inhibition,[9]; at 50.0 µM,94.2% (active)
same,growth inhibition,[10]; at 1.2 µM,19%
same,growth inhibition,[10]; at 3.7 µM,24%
same,growth inhibition,[10]; [16],27%
same,growth inhibition,[10]; at 11.0 µM,40%
same,growth inhibition,[10]; at 33.0 µM,88% (active)
same,growth inhibition,[10]; [17],94% (active)
same,growth inhibition,[10]; at 50.0 µM,96.4% (active)
same,growth inhibition,[10]; at 100.0 µM,98% (active)
same,growth inhibition,[11]; at 1.2 µM,7%
same,growth inhibition,[11]; at 3.7 µM,17%
same,growth inhibition,[11]; at 11.0 µM,57%
same,growth inhibition,[11]; at 33.0 µM,94% (active)
same,growth inhibition,[11]; at 100.0 µM,98% (active)
same,growth inhibition,[12]; at 1.2 µM,1%
same,growth inhibition,[12]; at 3.7 µM,16%
same,growth inhibition,[12]; at 11.0 µM,8%
same,growth inhibition,[12]; at 33.0 µM,87% (active)
same,growth inhibition,[12]; at 100.0 µM,98% (active)
same,growth inhibition,[13]; at 1.2 µM,-5%
same,growth inhibition,[13]; at 3.7 µM,-6%
same,growth inhibition,[13]; at 11.0 µM,16%
same,growth inhibition,[13]; at 33.0 µM,93% (active)
same,growth inhibition,[13]; at 100.0 µM,95% (active)
same,growth inhibition,[14]; [16],64%
same,growth inhibition,[14]; [17],90% (active)
same,growth inhibition,[14]; at 50.0 µM,50.1%
same,growth inhibition,[15]; at 1.2 µM,-2%
same,growth inhibition,[15]; at 3.7 µM,32%
same,growth inhibition,[15]; at 11.0 µM,56%
same,growth inhibition,[15]; at 33.0 µM,95% (active)
same,growth inhibition,[15]; at 100.0 µM,98% (active)
CN(C)CCC(=O)c1c[nH]c2ccccc12,growth inhibition,[1]; at 1.2 µM,-18%
same,growth inhibition,[1]; at 3.7 µM,-7%
same,growth inhibition,[1]; at 11.0 µM,-7%
same,growth inhibition,[1]; at 33.0 µM,-19%
same,growth inhibition,[1]; at 100.0 µM,18%
same,growth inhibition,[2]; at 1.2 µM,-17%
same,growth inhibition,[2]; at 3.7 µM,24%
same,growth inhibition,[2]; at 11.0 µM,16%
same,growth inhibition,[2]; at 33.0 µM,39%
same,growth inhibition,[2]; at 100.0 µM,54%
same,growth inhibition,[3]; at 1.2 µM,-38%
same,growth inhibition,[3]; at 3.7 µM,-10%
same,growth inhibition,[3]; at 11.0 µM,-39%
same,growth inhibition,[3]; at 33.0 µM,-16%
same,growth inhibition,[3]; at 100.0 µM,18%
same,growth inhibition,[4]; at 1.2 µM,-21%
same,growth inhibition,[4]; at 3.7 µM,-17%
same,growth inhibition,[4]; [16],82% (active)
same,growth inhibition,[4]; at 11.0 µM,-26%
same,growth inhibition,[4]; at 33.0 µM,5%
same,growth inhibition,[4]; [17],98% (active)
same,growth inhibition,[4]; at 50.0 µM,73.5% (active)
same,growth inhibition,[4]; at 100.0 µM,49%
same,growth inhibition,[5]; at 1.2 µM,-41%
same,growth inhibition,[5]; at 3.7 µM,-35%
same,growth inhibition,[5]; [16],67%
same,growth inhibition,[5]; at 11.0 µM,-24%
same,growth inhibition,[5]; at 33.0 µM,-8%
same,growth inhibition,[5]; [17],98% (active)
same,growth inhibition,[5]; at 50.0 µM,37.7%
same,growth inhibition,[5]; at 100.0 µM,64%
same,growth inhibition,[6]; at 1.2 µM,-23%
same,growth inhibition,[6]; at 3.7 µM,-29%
same,growth inhibition,[6]; at 11.0 µM,-9%
same,growth inhibition,[6]; at 33.0 µM,-2%
same,growth inhibition,[6]; at 100.0 µM,18%
same,growth inhibition,[7]; [16],15%
same,growth inhibition,[7]; [17],57%
same,growth inhibition,[7]; at 50.0 µM,63%
same,growth inhibition,[8]; at 1.2 µM,-11%
same,growth inhibition,[8]; at 3.7 µM,-14%
same,growth inhibition,[8]; at 11.0 µM,-14%
same,growth inhibition,[8]; at 33.0 µM,-6%
same,growth inhibition,[8]; at 100.0 µM,8%
same,growth inhibition,[9]; [16],77% (active)
same,growth inhibition,[9]; [17],36%
same,growth inhibition,[9]; at 50.0 µM,31.1%
same,growth inhibition,[10]; at 1.2 µM,-23%
same,growth inhibition,[10]; at 3.7 µM,-29%
same,growth inhibition,[10]; [16],22%
same,growth inhibition,[10]; at 11.0 µM,-36%
same,growth inhibition,[10]; at 33.0 µM,-35%
same,growth inhibition,[10]; [17],51%
same,growth inhibition,[10]; at 50.0 µM,64.9%
same,growth inhibition,[10]; at 100.0 µM,37%
same,growth inhibition,[11]; at 1.2 µM,-19%
same,growth inhibition,[11]; at 3.7 µM,-46%
same,growth inhibition,[11]; at 11.0 µM,-19%
same,growth inhibition,[11]; at 33.0 µM,-14%
same,growth inhibition,[11]; at 100.0 µM,25%
same,growth inhibition,[12]; at 1.2 µM,-61%
same,growth inhibition,[12]; at 3.7 µM,-74%
same,growth inhibition,[12]; at 11.0 µM,-56%
same,growth inhibition,[12]; at 33.0 µM,-20%
same,growth inhibition,[12]; at 100.0 µM,37%
same,growth inhibition,[13]; at 1.2 µM,-42%
same,growth inhibition,[13]; at 3.7 µM,-33%
same,growth inhibition,[13]; at 11.0 µM,-34%
same,growth inhibition,[13]; at 33.0 µM,14%
same,growth inhibition,[13]; at 100.0 µM,54%
same,growth inhibition,[14]; [16],47%
same,growth inhibition,[14]; [17],97% (active)
same,growth inhibition,[14]; at 50.0 µM,45.8%
same,growth inhibition,[15]; at 1.2 µM,-55%
same,growth inhibition,[15]; at 3.7 µM,-62%
same,growth inhibition,[15]; at 11.0 µM,-47%
same,growth inhibition,[15]; at 33.0 µM,8%
same,growth inhibition,[15]; at 100.0 µM,57%
